Data published in PubChem BioAssay.
Unmarked numbers belong to inactive results. Activity calls are given as the source filed them.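 Rule for the calls, unless noted: active = inhibition above 50%; inactive = the rest.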

experiment: antimalarial activity against Dd2 strain (AID 2302;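 active = growth inhibition above 50% at the single 2 µM test dose, taken to imply half-maximal potency below 2 µM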;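 note: 0% = DMSO untreated growth and 100% = chloroquine plus artemisinin killed control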); conditions: P. falciparum Dd2 in RBCs, LDH growth readout, 72 h; at 2 µM; hits give high values

Structure (SMILES)	growth inhibition
CN(CC(=O)Nc1ccc(F)cc1)C(=O)c1ccc(-c2ccc(F)cc2)o1	84% (active)
Cc1ccc(-c2cnc(N)c3cc(-c4ccnc(N)n4)ccc23)cc1	94% (active)
CCNc1cc(C(=O)N[C@@H](Cc2ccccc2)[C@H](O)CNCCc2cccc3ccccc23)cc(N2CCCC2=O)c1	39%
Nc1cc(-c2cccc(Cl)c2)nn1-c1ccnc2cc(Cl)ccc12	33%
Cc1cccc(CNc2nccc3[nH]c4ccccc4c23)c1	51% (active)
COc1ccccc1CCCON1C(N)=NC(N)=NC1(C)C	92% (active)
CC1CCC(NC(=O)c2nn(-c3ccc(Cl)cc3)c(=O)c3ccccc23)CC1 (stereo unspecified)	67% (active)
CC1(C)N=C(N)N=C(N)N1c1cc(Cl)c(Cl)cc1Cl	-3%
COc1cccc(-c2cc(C(=O)Nc3ccc4nc(-c5ccccc5)[nH]c4c3)[nH]n2)c1	65% (active)
Cc1cc(NCC(c2ccccc2)c2ccccc2)nc(NCC2CCCCC2)n1	93% (active)
C=CCc1cc(OC)ccc1OCCCOc1c(C)nc(N)nc1N	97% (active)
Cc1c(-c2ccc(C(=O)NC3CC(C)(C)NC(C)(C)C3)cc2)[nH]c2cc(Cl)c(Cl)cc12	68% (active)
CC(C)NCc1ccc(-c2ccc(NC(=O)c3ccc(Cl)cc3)cc2)cc1	8%
CN1CCN(c2cccc(-c3nnc(-c4ccc(OCC(=O)NCc5cccc(C(F)(F)F)c5)c([N+](=O)[O-])c4)o3)c2)CC1	72% (active)
N#Cc1ccc(CN2CCC(Oc3ccc(NC(=O)c4cccs4)cc3Cl)C2)cc1 (stereo unspecified)	95% (active)
COc1ccc(NC(=O)CSc2nc(-c3ccccc3Cl)ns2)cc1OC	63% (active)
CCNc1cc(C(=O)N[C@@H](Cc2ccccc2)[C@H](O)CNC2(C(C)C)CCC2)cc(N2CCCCS2(=O)=O)c1	85% (active)
COc1ccc(-c2c3c(=O)n(C)c(=O)n(C)c3c3nnc4ccccc4n23)cc1	86% (active)
COc1ccc(NC(=O)c2cn(-c3ccc(C(C)(C)C)cc3)nc2C)cc1N1CCN(C)CC1	71% (active)
Cc1cc(NN=Cc2ccccc2F)c2cc(C(F)(F)F)ccc2n1	67% (active)
COc1ccc2nccc([C@@H](O)CN3CCC(NCCOc4ccc(F)cc4Cl)CC3)c2c1	85% (active)
O=[N+]([O-])c1ccc(Oc2ccccc2CNCC2CCN(CC3CCCCC3)CC2)cc1	28%
COc1ccc(Cl)cc1N1CCN(CCCNC(=O)c2ccc(-c3nc4cc(Cl)c(C)cc4[nH]3)c(F)c2)CC1	91% (active)
c1csc(-c2nc(NCC3CCCO3)ncc2-c2ccsc2)n1 (stereo unspecified)	83% (active)
CCOc1ccc(C(C)NC(=O)C2COc3ccccc3O2)cc1OCC (stereo unspecified)	100% (active)
CC1(C)N=C(N)N=C(N)N1OCCCOc1cc(Cl)cc(Cl)c1	97% (active)

experiment: human hepatoma cell viability loss – ATP luminescence, cytotoxicity control for P. falciparum antimalarial project, primary screen (AID 2303); conditions: HepG2 viability, 24-48 h, at 10 µM, hits give high values;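 note: 0% = DMSO wells and 100% = digitonin-killed cells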

Structure (SMILES)	inhibition
CN(CCCCCN1CCC(NC(=O)Nc2ccc(C(F)(F)F)cc2)C1)C(=O)/C=C/c1ccc(Cl)c(Cl)c1 (stereo unspecified)	28%
O=[N+]([O-])c1cccc(CNCC2CCN(Cc3ccc4ccccc4c3)CC2)c1	18%
CCCCCCN1CCC(CNCc2cccc([N+](=O)[O-])c2)CC1	16%
COc1ccc(-c2nonc2NC(=O)c2ccc(OC(C)C)cc2)cc1OC	11%
CN1CCN(CC(O)CNC(=O)Nc2ccc(Cl)cc2)CC1 (stereo unspecified)	1%
CCN(CC)S(=O)(=O)n1ncc2c3c(N)nc(N)nc3ccc21	67% (active)
CCNc1cc(C(=O)N[C@@H](Cc2ccccc2)[C@H](O)CNC23CC4CC(CC(C4)C2)C3)cc(N2CCCCS2(=O)=O)c1	3%
Cn1cncc1-c1ccc2ncnc(Nc3ccc4c(cnn4Cc4ccccc4)c3)c2c1	1%
CNC(=O)c1cc(NCCCNCc2ccc(Cl)c(C(F)(F)F)c2)nc2ccccc12	25%
O=C(N[C@@H](Cc1ccccc1)C(=O)NCCN1CCCCC1)c1ccc(O)c(-c2cccc(C(F)(F)F)c2)c1	0%
CN(C)CCNCc1ccc(-c2cccc(-c3nc4ccccc4[nH]3)c2)cc1	31%
Cc1cc(N[C@@H](Cc2ccccc2)C(=O)Nc2ccccc2)nc(NCCc2ccc(F)cc2)n1	26%
CC(=O)Nc1nc(C(=O)Nc2cccc(-c3cccc(-c4nc5c(C)cccc5[nH]4)c3)c2)cs1	28%
O=C(Nc1ccc(-c2csc3nccn23)cc1)c1ccc(Cl)cc1	54% (active)
CN(CC(=O)Nc1ccc(F)cc1)C(=O)c1ccc(-c2ccc(F)cc2)o1	3%
Cc1ccc(-c2cnc(N)c3cc(-c4ccnc(N)n4)ccc23)cc1	41%
CCNc1cc(C(=O)N[C@@H](Cc2ccccc2)[C@H](O)CNCCc2cccc3ccccc23)cc(N2CCCC2=O)c1	12%
Nc1cc(-c2cccc(Cl)c2)nn1-c1ccnc2cc(Cl)ccc12	-3%
Cc1cccc(CNc2nccc3[nH]c4ccccc4c23)c1	14%
COc1ccccc1CCCON1C(N)=NC(N)=NC1(C)C	68% (active)

Structure (SMILES)	inhibition
CC1CCC(NC(=O)c2nn(-c3ccc(Cl)cc3)c(=O)c3ccccc23)CC1 (stereo unspecified)	3%
CC1(C)N=C(N)N=C(N)N1c1cc(Cl)c(Cl)cc1Cl	11%
COc1cccc(-c2cc(C(=O)Nc3ccc4nc(-c5ccccc5)[nH]c4c3)[nH]n2)c1	68% (active)
Cc1cc(NCC(c2ccccc2)c2ccccc2)nc(NCC2CCCCC2)n1	12%
C=CCc1cc(OC)ccc1OCCCOc1c(C)nc(N)nc1N	67% (active)
Cc1c(-c2ccc(C(=O)NC3CC(C)(C)NC(C)(C)C3)cc2)[nH]c2cc(Cl)c(Cl)cc12	34%
CC(C)NCc1ccc(-c2ccc(NC(=O)c3ccc(Cl)cc3)cc2)cc1	60% (active)
CN1CCN(c2cccc(-c3nnc(-c4ccc(OCC(=O)NCc5cccc(C(F)(F)F)c5)c([N+](=O)[O-])c4)o3)c2)CC1	25%
N#Cc1ccc(CN2CCC(Oc3ccc(NC(=O)c4cccs4)cc3Cl)C2)cc1 (stereo unspecified)	31%
COc1ccc(NC(=O)CSc2nc(-c3ccccc3Cl)ns2)cc1OC	-1%
CCNc1cc(C(=O)N[C@@H](Cc2ccccc2)[C@H](O)CNC2(C(C)C)CCC2)cc(N2CCCCS2(=O)=O)c1	-3%
COc1ccc(-c2c3c(=O)n(C)c(=O)n(C)c3c3nnc4ccccc4n23)cc1	-7%
COc1ccc(NC(=O)c2cn(-c3ccc(C(C)(C)C)cc3)nc2C)cc1N1CCN(C)CC1	33%
Cc1cc(NN=Cc2ccccc2F)c2cc(C(F)(F)F)ccc2n1	5%
COc1ccc2nccc([C@@H](O)CN3CCC(NCCOc4ccc(F)cc4Cl)CC3)c2c1	1%
O=[N+]([O-])c1ccc(Oc2ccccc2CNCC2CCN(CC3CCCCC3)CC2)cc1	40%
COc1ccc(Cl)cc1N1CCN(CCCNC(=O)c2ccc(-c3nc4cc(Cl)c(C)cc4[nH]3)c(F)c2)CC1	-1%
c1csc(-c2nc(NCC3CCCO3)ncc2-c2ccsc2)n1 (stereo unspecified)	-4%
CCOc1ccc(C(C)NC(=O)C2COc3ccccc3O2)cc1OCC (stereo unspecified)	-4%
CC1(C)N=C(N)N=C(N)N1OCCCOc1cc(Cl)cc(Cl)c1	62% (active)
